SNCA expr inhib: Primary qHTS assay for inhibitors of alpha-synuclein gene (SNCA) expression. HEK-293 SNCA-luciferase knock-in, luminescence, 24 h. Potency, µM (top dose mostly 57.2 µM), usual class: inhibitors. hit rate 0.17% among 140,000; note: nearly all actives have a fitted effect of over 45% in size
NPR1 antag: Natriuretic polypeptide receptor (hNpr1) antagonism - Primary qHTS; Atrial natriuretic peptide receptor 1 (Homo sapiens), P16066; HEK293 hNpr1 GloSensor cGMP, ANP-stimulated luminescence; Potency, µM (series often up to 46.3 µM), actives largely listed as inhibitors; hit rate 1.6% among 76,000; AID 1347048, 2019; calls by dose curve; note: nearly all actives have a fitted effect of over 60% in size
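Compound pre-incubated 30 min at room temperature on GloSensor-loaded HEK293 cells stably carrying hNpr1 and the pGS-40F cGMP biosensor. Stimulation uses hNppA at 0.1 nM final; luminescence is taken at baseline and 20 min post-agonist.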
SNCA viab count: GF-AFC viability counterscreen for inhibitors of alpha-synuclein gene (SNCA) expression | HEK-293-SNCA-luc viability, GF-AFC fluorescence, 24 h | Potency, µM (series often up to 57.1 µM), most hits filed as cytotoxic | hit rate 0.12% among 150,000 | AID 1671193, 2021; note: nearly all actives have a fitted effect of over 30% in size
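Cytotoxicity counterscreen: after 24 h compound treatment of genome-edited SNCA-luciferase HEK-293 cells, live-cell protease substrate GF-AFC read by fluorescence after 30 min; activity scaled between DMSO (0%) and medium-only (-100%), curves Hill-fitted.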
FLuc inh: Firefly luciferase inhibition profiling of diverse chemical library using quantitative high-throughput screening; Potency, µM (doses to about 115 µM), actives largely listed as inhibitors; Luciferin 4-monooxygenase (Photinus pyralis), P08659; purified P. pyralis luciferase, luminescence, biochemical; hit rate 2.5% among 76,000; note: nearly all actives have a fitted effect of over 65% in size
Target sequence (P08659 whole entry, looked up): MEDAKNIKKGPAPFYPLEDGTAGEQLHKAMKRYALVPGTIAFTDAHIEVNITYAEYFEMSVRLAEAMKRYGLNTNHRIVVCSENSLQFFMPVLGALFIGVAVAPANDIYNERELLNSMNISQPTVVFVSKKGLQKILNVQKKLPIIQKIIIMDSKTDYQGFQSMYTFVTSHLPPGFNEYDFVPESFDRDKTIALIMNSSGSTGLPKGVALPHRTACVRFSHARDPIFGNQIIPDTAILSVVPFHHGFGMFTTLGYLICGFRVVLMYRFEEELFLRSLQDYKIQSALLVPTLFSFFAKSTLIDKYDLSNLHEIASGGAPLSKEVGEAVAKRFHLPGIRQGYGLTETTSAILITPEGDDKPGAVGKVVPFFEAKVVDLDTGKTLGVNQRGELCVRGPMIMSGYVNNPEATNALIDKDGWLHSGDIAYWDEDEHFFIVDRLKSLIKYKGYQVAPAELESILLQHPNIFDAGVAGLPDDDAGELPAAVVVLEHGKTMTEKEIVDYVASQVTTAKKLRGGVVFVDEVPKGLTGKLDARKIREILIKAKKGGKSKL
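Luminescence read by CCD imaging after purified firefly luciferase (10nM final) was added to substrate buffer holding 10uM D-luciferin and 10uM ATP, pH 7.5, pre-dosed with compound.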
3T3 cytotox: Cytotoxic Profiling in NIH 3T3 Cell Line of Diverse Libraries Using Quantitative High-Throughput Screening | Potency, µM (highest dose often 96.7 µM), actives largely listed as inhibitors | hit rate 4.3% among 94,000 | NIH 3T3 viability, CellTiter-Glo ATP luminescence, 48-72 h | AID 1345082, 2018; note: nearly all actives have a fitted effect of over 55% in size
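Cytotoxicity is measured as loss of cellular ATP: NIH 3T3 cells (400/well) are exposed to compound for 48 or 72 hr at 37 °C, then CellTiter-Glo luminescence is imaged after 10 min at room temperature.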
HEK cytotox: Cytotoxic Profiling in HEK 293 Cell Line of Diverse Libraries Using Quantitative High-Throughput Screening | HEK 293 viability, ATP luminescence (CellTiter-Glo), 48-72 h | AID 1345083, 2018 | Potency, µM (top dose mostly 115 µM), usual class: inhibitors | hit rate 6.6% among 94,000; note: nearly all actives have a fitted effect of over 60% in size
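Read-out: CellTiter-Glo ATP luminescence. Cells: HEK 293, 250 cells/well. Exposure: 48 or 72 hr, 37 degree Celsius.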
Of the large screens only hits and unclear results are named; the others gave an inactive call; ! = not confirmed by another sample. Rows were chosen to be rich in hits. Some 7.4% of all compounds tested hit in one or more screens of this group. Unless noted, calls come from the whole dose curve; as a rule, active = well fitted curve in the direction sought with a large enough effect; inconclusive = small, poorly fitted or top-dose-only effect, or another doubt; inactive = no such curve, though single readings can be large; an effect the other way counts as inactive or inconclusive.

Cc1ccc(NC(=O)N2CCCC(c3noc(COc4ccccc4)n3)C2)c(C)c1 (stereo not given)	NPR1 antag 13µM, FLuc inh inconclusive, 3T3 cytotox inconclusive, HEK cytotox inconclusive
Cc1ccc([S+](=O)([O-])N2CC(N3C(=O)c4c(c(C)nn4-c4ccccc4)C3C3CC3)C2)cc1 (stereo not given)	none (no result: SNCA expr inhib, NPR1 antag, SNCA viab count, FLuc inh)
CCCn1nccc1C(=O)N1CCCC(CCc2cccc(C(F)(F)F)c2)C1 (stereo not given)	SNCA expr inhib inconclusive, NPR1 antag inconclusive, 3T3 cytotox inconclusive, HEK cytotox 25µM
CC(=O)N1CCC(c2nn(-c3ccccn3)c(=O)[nH]2)CC1	none (no result: NPR1 antag, FLuc inh)
CC1Oc2ccc(NC(=O)c3ccc(F)cc3F)cc2CN(Cc2ccccc2Cl)C1=O (stereo not given)	3T3 cytotox inconclusive, HEK cytotox 50µM
CC(=O)N1CC2(CCN(Cc3cc4ccccc4[nH]3)C2)Cc2ccccc21 (stereo not given)	3T3 cytotox inconclusive, HEK cytotox inconclusive (no result: NPR1 antag, FLuc inh)
CC1=C(C(=O)OC(C)C)C(c2ccccc2Cl)CC(=O)N1Cc1cccc(F)c1 (stereo not given)	3T3 cytotox inconclusive, HEK cytotox 32µM
O=[S+]1([O-])CCN(Cc2ccc(-c3cnc4c(OCc5ccccc5)nccn34)cc2)CC1	NPR1 antag 11.2µM, FLuc inh inconclusive, 3T3 cytotox 22.4µM, HEK cytotox 35.5µM
COc1cccc(-c2ccc(C(=O)N3CCC(NC(=O)c4ccccc4C)CC3)cc2)c1	3T3 cytotox 40µM, HEK cytotox inconclusive (no result: NPR1 antag, FLuc inh)
COc1ccc(CN2C[C@H]3CN(Cc4ccc(Cl)cc4)CCN3C2=O)cc1	NPR1 antag inconclusive, 3T3 cytotox inconclusive, HEK cytotox 70.8µM
Cn1cc(C(=O)N2CCOc3c(O)cc(-c4csc5ccccc45)cc3C2)cn1	3T3 cytotox inconclusive, HEK cytotox 25.1µM
COc1ccccc1-c1nccc2c(=O)cc(C3=CCOCC3)oc12	3T3 cytotox 12.6µM, HEK cytotox 63.1µM
Clc1cc(Cl)cc(NC2CNC2)c1	SNCA viab count inconclusive, 3T3 cytotox 56µM, HEK cytotox 63µM (no result: NPR1 antag, FLuc inh)
CS(=O)(=O)N(Cc1cccnc1)C1CN(C(=O)Nc2ccc3c(c2)OCCO3)C1	FLuc inh 35.5µM
COc1ccccc1-c1nc2nccc(-c3ccco3)n2n1	FLuc inh inconclusive
O=C(O)CCCC(=O)N1Cc2ccccc2CC2(CCCN(Cc3ccncc3)C2)C1 (stereo not given)	none (no result: NPR1 antag, FLuc inh)
Clc1cc(N2CCCCC2)n2nccc2n1	none
Cn1ccc2c(C(=O)NCc3cccnc3)nc(-c3cccc(N4CCOCC4)c3)cc21	3T3 cytotox inconclusive, HEK cytotox inconclusive
Cc1noc(C)c1[S+](=O)([O-])N1CCCC1C(=O)N1CCC(c2ccccc2)CC1 (stereo not given)	3T3 cytotox inconclusive, HEK cytotox inconclusive (no result: NPR1 antag, FLuc inh)
COc1cccc(CN2Cc3nc(-c4c(C)noc4C)ccc3OCC2=O)c1	3T3 cytotox 39.8µM, HEK cytotox inconclusive
COCCn1ncc(N2CCC(C(=O)Nc3ccc(C)cc3)C2)cc1=O (stereo not given)	none (no result: NPR1 antag, FLuc inh)
COCCCNC(=O)C(NC(=O)c1ccc(OC)cc1)C1CCN(C(=O)c2cccc(OC)c2)CC1 (stereo not given)	none
CC(=O)N1CCN(C(=O)C2CCN(c3nccc(Nc4ccc(C)cc4)n3)CC2)CC1	none (no result: NPR1 antag, FLuc inh)
CN1C(=O)CCC2(CNC(=O)c3ccncc3)CCCC=C12 (stereo not given)	none
COc1ccc(-c2c(C(=O)NCc3ccccc3F)nc3sccn23)cc1	HEK cytotox inconclusive (no result: NPR1 antag, FLuc inh)
O=C1CCCCCN1C1CCN(Cc2cccnc2)CC1	none
COc1cccc(CN2Cc3nc(-c4ccc(F)cc4)ccc3OCC2=O)c1	SNCA expr inhib inconclusive, 3T3 cytotox 79.4µM, HEK cytotox inconclusive
Cc1noc(C)c1-c1cc(-c2cccc(O)c2)cn2cncc12	3T3 cytotox 25.1µM, HEK cytotox inconclusive
COc1ncccc1-c1nccc2c(=O)cc(N3CCOCC3)oc12	3T3 cytotox 50.1µM, HEK cytotox inconclusive
COc1ccc(-c2cn3c(n2)CO[C@@H](CNC2CCOCC2)C3)cc1	none
COc1ccc(CN2C(=O)CO[C@H]3CN(c4nccc(C)n4)C[C@H]32)cc1	none
COc1ccc(F)cc1-c1ccc(CN2CCCCC2C(=O)NCc2cccs2)cc1 (stereo not given)	3T3 cytotox 12.6µM, HEK cytotox inconclusive (no result: SNCA expr inhib, NPR1 antag, SNCA viab count, FLuc inh)
O=C(Nc1ccccc1)c1ccc(Cn2ccn3nc4c(c3c2=O)CCCC4)cc1	3T3 cytotox inconclusive, HEK cytotox 15.8µM
COC(=O)CNC(=O)c1ccc2nnc(-c3cc(F)ccc3F)n2c1	none (no result: NPR1 antag, FLuc inh)
O=C(NCc1ccccc1)C1CC(=O)N(C2CN(S(=O)(=O)c3cccc(F)c3)C2)C1 (stereo not given)	none (no result: NPR1 antag, FLuc inh)
Cn1cccc1C(=O)N1CC(Oc2ccc(-c3nc(-c4ccccc4)no3)cc2)C1	FLuc inh inconclusive, HEK cytotox inconclusive
COCCNC(=O)C1CCCCN1Cc1ccc(-c2ccccc2OC)cc1 (stereo not given)	3T3 cytotox inconclusive, HEK cytotox 45µM! (no result: SNCA expr inhib, NPR1 antag, SNCA viab count, FLuc inh)
COc1cccc(CN2CCCn3nc(C)c(-c4ccccc4[S+](C)(=O)[O-])c32)c1	SNCA expr inhib inconclusive, 3T3 cytotox inconclusive, HEK cytotox inconclusive
O=C(c1cc(Cl)ccc1F)N1CCC[C@H]1c1nc(-c2ccc(F)cc2)no1	3T3 cytotox inconclusive, HEK cytotox 79µM
CCC(Sc1nc2nccnc2c(=O)n1Cc1ccccc1Cl)C(=O)NC1CCCCC1 (stereo not given)	SNCA expr inhib 3.5µM, SNCA viab count inconclusive (no result: NPR1 antag, FLuc inh, 3T3 cytotox, HEK cytotox)
COc1ccc(-c2cn3c(n2)CO[C@@H](CNCc2ccc(OC(F)(F)F)cc2)C3)cc1	NPR1 antag inconclusive, FLuc inh inconclusive, 3T3 cytotox inconclusive, HEK cytotox 45µM
CN(CCO)C[C@@H]1CN(C(=O)c2ccc3c(c2)CCC3)C[C@@H]1CO	none
O=C(NCc1ccc2c(c1)OCO2)c1cc(-c2cccc(C(F)(F)F)c2)c2nncn2n1	none (no result: NPR1 antag, FLuc inh)
O=C(c1cnc2n[nH]c(-c3ccccc3)c2n1)N1CCN(c2ccccn2)CC1	SNCA expr inhib inconclusive, 3T3 cytotox inconclusive, HEK cytotox 71µM
O=C(NCCc1ccccc1)c1cnc2n[nH]c(-c3ccccc3)c2n1	3T3 cytotox inconclusive

Source: PubChem BioAssay (National Center for Advancing Translational Sciences (NCATS))
